Bioassay records (PubChem BioAssay)
Marburg entry inh = inhibitors of Marburg virus binding or cell entry; Marburg virus pseudotyped entry inhibition, cell reporter; Potency, µM (series often up to 37.8 µM), for inactives: top-dose activity change, negative = inhibition, actives largely listed as inhibitors; 300,000 tested, 1.8% active; AID 540276; calls by dose curve; tested in HEK293 cells; note: potency is the fitted concentration of half-maximal effect
Vaccinia Venus = vaccinia inhibition (Venus reporter); Vaccinia virus Venus reporter expression, fluorescence; Potency, µM (doses to about 36.5 µM), inactives show at the top dose activity change, negative = inhibition, most hits filed as inhibitors; 330,000 tested, 0.46% active; calls by dose curve; tested in A549 cells; note: potency is the fitted concentration of half-maximal effect; nearly all actives have a fitted effect of over 30% in size
Vaccinia mCherry = inhibitors of vaccinia virus infection (mCherry reporter signal). Vaccinia virus mCherry reporter infection, fluorescence. Potency, µM (titrated, usually from 36.5 µM), inactives show at the highest dose activity change, negative = inhibition, usual class: inhibitors. AID 720579. 310,000 tested, 0.63% active; calls by dose curve; tested in A549 cells; note: potency is the fitted concentration of half-maximal effect; nearly all actives have a fitted effect of over 35% in size
HCMV antiviral = inhibitors of human cytomegalovirus; HFF cells, HCMV-luciferase reporter, 72 h; active compounds read low; activity change, negative = inhibition, % at 57.5 µM; 410,000 tested, 4.5% active; in the data active = activity change below about -60%; inconclusive = no clear call, values can overlap the other calls; inactive = above about -39%
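Two compound doses tested in HFFs infected with HCMV-luciferase, MOI 1 PFU/cell, 72 h at 37C. Lysate luminescence read with OneGlo; data normalized against buffer-only and 10uM Salinomycin inhibitor controls.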
HCV inh = blocks hepatitis C virus; 340,000 tested, 3.4% active; Huh7.5.1 HCVcc-Cre infection, luciferase reporter, 44 h; AID 651820; Potency, µM (titrated, usually from 41.8 µM), inactives show top-dose activity change, negative = inhibition, usual class: inhibitors; active = well fitted inhibition curve with a large enough effect; inconclusive = small, poorly fitted or top-dose-only effect, or another doubt; inactive = no such curve, though single readings can be large or run the other way; note: potency is the fitted concentration of half-maximal effect
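HCVcc-Cre virus at an moi near 0.5 was added right after compound to cells cultured 4 h from seeding (1,000 cells/well). Luciferase activity was determined 44 h later, 15 min after substrate addition at RT.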
LASV entry inh = inhibitors of Lassa virus binding or cell entry. 300,000 tested, 1.2% active. AID 540256. Lassa virus pseudotype entry inhibition, cell reporter. Potency, µM (top dose mostly 37.9 µM), for the others: at the top dose activity change, negative = inhibition, hits mostly inhibitors; calls by dose curve; tested in HEK293 cells; note: potency is the fitted concentration of half-maximal effect; nearly all actives have a fitted effect of over 50% in size
The depositor's hits bear a star; i = inactive; ? = inconclusive; · = no result shown; + = active, no number; [ ] = dose if it differs, or a comment. Hits are enriched below; roughly 7.8% of the tested compounds scored in any of these assays. % is set by controls: 0 for no effect and ±100 for the full control effect.

SMILES	Marburg entry inh	Vaccinia Venus	Vaccinia mCherry	HCMV antiviral	HCV inh	LASV entry inh
COc1ccc(NC(=S)N(CCCN2CCC(C)CC2)Cc2cccs2)cc1Cl	?	-6%	i	-90*	?	?
CS(=O)(=O)CCC(C(=O)Nc1cccc(C(F)(F)F)c1)N1Cc2ccccc2C1=O (stereo not given)	·	-5%	-1%	-20	·	9%[46.1 µM]
Cc1cc(Cl)nc2ccc(Cc3ccc4nc(Cl)cc(C)c4c3)cc12	·	-24%	i	37	10µM*	·
O=C(Nc1ccccc1N1CCOCC1)c1ccc([N+](=O)[O-])s1	?	7.9µM*	4.5µM*	?	11µM*	-22%
COc1ccc(-c2cc(C)no2)cc1S(=O)(=O)N1CCN(c2ccccn2)CC1	?	-19%	-4%	-18	13µM*	?
CC1=CC(O)C(O)C2(C)C1CC1OC(=O)CC3C(C)C(O)C(=O)C2C13CO (stereo not given)	?	6.3µM*	8.9µM*	·	?	-15%
COC(=O)c1ccc(CNC(=O)COC(=O)c2ccc(N(C)C)cc2)cc1	?	-12%	-18%	-66*	-29%	?
c1ccc2sc(C3(N4CCCCC4)CCCCC3)cc2c1	7.1µM*	-6%	i	·	·	?
COC(=O)c1sccc1NC(=O)c1c(F)c(F)c(F)c(F)c1F	?	-6%[7.34 µM]	i[7.34 µM]	?	13µM*	?
CCOC(=O)c1ccc(N2CCN(c3ccccc3OC)CC2)c(NC(=O)Nc2ccc(CC)cc2)c1	·	-13%	-18%	12	·	22%[46.1 µM]
O=C(Nc1ccc2nc(-c3cccs3)c(-c3cccs3)nc2c1)N1CCCC1	·	-14%	-5%	·	·	·
Cc1nn(CC(=O)NCCc2ccccc2)c(=O)c2nn(-c3ccccc3)c(C)c12	·	-19%	-16%	45	·	16%[46.1 µM]
COc1ccc(NC(=O)CCOc2ccc(C)cc2)cc1S(=O)(=O)N1CCOCC1	-9%	-6%	i	6	-29%	-1%
COc1ccc(-c2ccnc(-n3ncc(C(=O)NCc4cccnc4)c3C3CC3)n2)cc1F	·	-9%	-27%	·	·	·
COc1cccc(/C=N/NC(=O)c2c(C)nc3ccc(Br)cn23)c1O	1.8µM*	·	·	·	4.5µM*	5.2µM*
Cn1c(-c2ccc(F)cc2)cnc1NCc1cc2c(cc1[N+](=O)[O-])OCO2	?	-13%	-6%	12	13µM*	14%
CCOC(=O)C1OC1C(=O)NC(CC(C)C)C(=O)NCCC(C)C (stereo not given)	·	-4%[60.7 µM]	-17%[60.7 µM]	·	·	·
COc1ccccc1C(=O)Nc1c(C)cc(Br)cc1C	·	·	·	-61*	?	·
C#CCN(C[C@@H]1[C@@H](OC(=O)NCc2ccco2)[C@@H](OC(=O)NCc2ccco2)Cn2c(=O)ccc(=O)n21)S(=O)(=O)c1ccc(C)cc1	·	7.9µM*	?	-101*	·	·
O=C(CN1C(=O)COc2ccccc21)NCCN1CCOCC1	-2%[46.1 µM]	2%	18%	-75*	4%	16%
O=C(N/N=C/C=C/c1ccccc1)c1n[nH]c2c1CCC2	?	?	?	-21	-29%	-5%
O=S(=O)(c1ccc2c(c1)OCCO2)N1CCN(c2nc3ccccc3s2)CC1	22%	-26%	-15%	?	-13%	-24%
Cc1ccccc1Oc1ccc2c(c1)[C@@H]1C[C@H](N(C)C(=O)c3cccnc3)[C@H]([C@H](C)O)C(=O)N1CC2	·	-21%	i	-36	·	·
COc1ccc(C(=O)Nc2ccccc2SCc2cc(=O)c3cccc(C)c3[nH]2)cc1	·	-7%	7%	38	·	-6%[46.1 µM]
COc1ccccc1CNC(=O)C1CCCN(S(=O)(=O)c2ccc3c(c2)CCCN3C(C)=O)C1 (stereo not given)	·	-20%	-9%	1	·	?
SMILES	Marburg entry inh	Vaccinia Venus	Vaccinia mCherry	HCMV antiviral	HCV inh	LASV entry inh
Cc1cc2n(n1)C(c1cccs1)Nc1ccccc1-2 (stereo not given)	11%	-16%	-17%	-19	2.8µM*	-1%
CN1C/C(=C\c2ccc(N3CCOCC3)cc2)C(=O)/C(=C/c2ccc(N3CCOCC3)cc2)C1	?	0%	?	?	11µM*	2%
COc1ccccc1Cn1cc(C(=O)c2ccc(C)cc2)c(=O)c2cc3c(cc21)OCCO3	-15%[46.1 µM]	-17%	-18%	-11	·	?
C=CCC1(CC=C)CCCN1C(=O)c1cc(COc2cccc(OC)c2)on1	·	·	·	0	14µM*	·
COc1ccc(C2=CC(=O)N(CCC(N)=O)C2)cc1	·	·	·	13	·	·
COc1cc(NS(=O)(=O)c2cc(Br)cc3c2N(C(=O)C2CC2)CC3)cc(OC)c1	·	?	18µM*	31	·	3.5µM*
CCOC(=O)c1c(-c2ccccc2)csc1NC(=O)/C(C#N)=C/c1ccc(O)c(OC)c1	4%	70%	9%	-65*	-20%	-11%
CCN(c1ccccc1)S(=O)(=O)c1cccc(C(=O)NCC(c2ccco2)N2CCCC2)c1 (stereo not given)	?	-26%	-8%	-33	10µM*	5%
O=C(/C=C/NCC(=O)c1ccccc1)c1ccc(Br)cc1	2%	-7%	-15%	32	8%	12%
CCCCCCN1C=C/C(=C\C=C(C#N)C#N)c2ccccc21	-14%	33%	21%	29	?	-30%
COc1cccc(C(=O)Nc2ccccc2-c2nnc(-c3ccc(C(C)(C)C)cc3)o2)c1	-6%[46.1 µM]	-4%	2%	-8	·	21%[46.1 µM]
CCOC(=O)Cn1c(=O)oc2cc(S(=O)(=O)N3CCN(c4ccc(Cl)cc4)CC3)ccc21	5%[46.1 µM]	-7%	-2%	-18	·	11%[46.1 µM]
Cc1cccc(NC(=O)c2ccc(Cl)c(S(=O)(=O)N3CCc4ccccc43)c2)n1	·	·	·	-65*	?	·
Clc1cc(Br)ccc1OCCOCCN1CCCC1	·	·	·	9	?	·
Clc1ccc(Nc2nc(-c3ccncc3)cs2)cc1	7.9µM*	-20%	?	7	?	15%
O=[N+]([O-])c1cnccc1Nc1ccc(Cl)cc1	-14%	-17%	i	?	3%	2%
CCOc1ccc(CCNC(=O)CN2CCN(Cc3ccc(Cl)cc3)C2=O)cc1OCC	5µM*	2%	-8%	-12	·	1%[46.1 µM]
Cc1cccc(Cn2c(=O)n(Cc3ccccc3)c(=O)c3c2c2cc(C)ccc2n3C)c1	·	-5%	-12%	22	·	?
Cc1ccc(C(=O)/C=C/C(=O)O)cc1	·	-16%	-7%	2	-9%	·
Cc1cc(C)c2nc(-c3ccccn3)cc(C(=O)NCCc3ccc(S(N)(=O)=O)cc3)c2c1	-15%[46.1 µM]	-17%	i	3	-23%	-1%[46.1 µM]
CCn1c(/C=C/N(C)c2ccccc2)[n+](CC)c2ccc(Cl)cc21	?	-30%	-28%	-94*	32µM*	8.2µM*
Cc1ccc(N(CC(=O)NC2CCCC2)C(=O)c2nsc(Cl)c2Cl)cc1	-12%[46.1 µM]	2%	i	-75*	-12%	4%[46.1 µM]
CCOc1ccc(NC(=O)CN2C(=O)CSc3ccc(S(=O)(=O)N4CCCC4)cc32)cc1	·	·	·	+	?	·
COc1ccc(C(=O)C(=NNc2ccccc2)c2ccc(OC)cc2)cc1	?	-7%	?	?	?	-20%[46.1 µM]
Cc1cccc(CNS(=O)(=O)c2ccc(-c3coc(C)n3)cc2)c1	·	-6%	-5%	-6	·	6%[46.1 µM]
CC(=O)NCC1CCCN(Cc2cn(-c3ccccc3)nc2-c2ccc3c(c2)OCO3)C1 (stereo not given)	-3%	-7%	-3%	-28	-10%	2%
